An excerpt weighted towards active compounds, which were near 7.3% of everything screened.
AmpC inh detg – qHTS Inhibitors of AmpC Beta-Lactamase (assay with detergent). P00811. AmpC hydrolysis of nitrocefin, absorbance 480 nm, 0.01% Triton. Potency, µM (top dose mostly 114 µM), most hits filed as inhibitors. hit rate 0.041% among 370,000; also: nearly all actives have a fitted effect of over 25% in size
Target sequence (P00811 whole entry, looked up): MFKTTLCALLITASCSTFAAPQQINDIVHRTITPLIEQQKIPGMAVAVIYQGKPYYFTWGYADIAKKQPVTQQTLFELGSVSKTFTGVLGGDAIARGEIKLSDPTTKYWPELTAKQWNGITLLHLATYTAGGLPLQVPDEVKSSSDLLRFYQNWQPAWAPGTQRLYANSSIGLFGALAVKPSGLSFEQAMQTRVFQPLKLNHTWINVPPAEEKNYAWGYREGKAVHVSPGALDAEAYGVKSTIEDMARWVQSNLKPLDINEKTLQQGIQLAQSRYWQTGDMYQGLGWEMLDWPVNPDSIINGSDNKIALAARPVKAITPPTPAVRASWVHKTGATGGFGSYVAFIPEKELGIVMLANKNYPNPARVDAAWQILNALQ
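AmpC (5.3 nM in the dispensed reagent) in 20 mM phosphate pH 7.0 with 0.01% (detergent screen) or 0.0001% Triton X-100 was preincubated with compounds for 15 min at room temperature. Nitrocefin was then added from an 800 uM solution, and hydrolysis was followed at 480 nm.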
AmpC inh no detg – qHTS Inhibitors of AmpC Beta-Lactamase (assay without detergent); AID 485341, 2010; hit rate 0.52% among 330,000; Potency, µM (doses to about 57.1 µM), actives largely listed as inhibitors; AmpC nitrocefin hydrolysis, absorbance 480 nm, 0.0001% Triton; also: nearly all actives have a fitted effect of over 20% in size
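AmpC (5.3 nM in the dispensed reagent) in 20 mM phosphate pH 7.0 with 0.01% (detergent screen) or 0.0001% Triton X-100 was preincubated with compounds for 15 min at room temperature. Nitrocefin was then added from an 800 uM solution, and hydrolysis was followed at 480 nm.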
HCV inh – qHTS Assay for Inhibitors of Hepatitis C Virus (HCV); Potency, µM (top dose mostly 41.8 µM), actives largely listed as inhibitors; AID 651820, 2012; Huh7.5.1 HCVcc-Cre infection, luciferase reporter, 44 h; hit rate 3.4% among 340,000
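Infectious HCV cell culture screen: compound-treated cells (1,000/well, pre-plated 4 h) are infected with HCVcc-Cre at roughly 0.5 moi and grown 44 h. Infection is quantified by luciferase signal after 15 min substrate incubation at room temperature.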
HCMV inh – qHTS Assay for inhibitors of the human cytomegalovirus (HCMV) | HFF cells, HCMV-luciferase reporter, 72 h; active compounds read low | activity change, negative = inhibition, % at 57.5 µM | hit rate 4.5% among 410,000 | AID 1259415, 2018; in the data active = activity change below about -60%; inconclusive = no clear call, values can overlap the other calls; inactive = above about -39%
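Two-dose cell screen: HFF monolayers treated with compounds and infected with luciferase-expressing HCMV at 1 PFU/cell, 72 h at 37C, then lysed for luciferase measurement.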
FMDV inh – High Throughput Screening for Foot and Mouth Disease Virus Antivirals; FMDV antiviral cell-based qHTS; AID 1159524, 2015; Potency, µM (top dose mostly 57.9 µM), actives largely listed as inhibitors; hit rate 1.2% among 410,000; calls by dose curve; tested in HEK293T cells; also: read-out not given here; nearly all actives have a fitted effect of over 45% in size
Large screens that a line does not name were inactive; ! = not confirmed by another sample. Unless noted, calls follow the shape of the dose curve; as a rule, active = well fitted curve in the direction sought with a large enough effect; inconclusive = small, poorly fitted or top-dose-only effect, or another doubt; inactive = no such curve, though single readings can be large; an effect the other way counts as inactive or inconclusive.

COc1cccc(-c2ccc3nnc(SCC(=O)N4CCOCC4)n3n2)c1	none
CC(C)(C)c1ccc(-c2nnc(SCC(=O)Nc3sc4c(c3C#N)CCCC4)o2)cc1	HCMV inh -101.6
COc1cc(C(=O)NC2CCN(C)CC2)ccc1Nc1ncc2c(n1)N(Cc1ccccc1)CCC(=O)N2C	HCMV inh -76.2 (no result: AmpC inh detg, AmpC inh no detg)
COc1ccccc1CNC(=O)Cc1c(C)c2c(cc(C)c3c(C)c(C)oc32)oc1=O	none (no result: AmpC inh no detg, HCV inh)
COc1ccc(C(=O)Nc2ccc3c(c2)CCCN3C(=O)c2cccs2)c(OC)c1	HCMV inh inconclusive, FMDV inh inconclusive
Cc1ccc(S(=O)(=O)Oc2cccc(N3C(=O)C4CC=CCC4C3=O)c2)cc1 (stereo not given)	none
O=C(c1ccc2c(c1)OCO2)N(Cc1cc2ccc(F)cc2nc1N1CCC(O)CC1)CC1CCCO1 (stereo not given)	none (no result: AmpC inh detg, AmpC inh no detg, HCV inh, HCMV inh)
Cc1ccc2nc(SCCC#N)nc(C)c2c1	AmpC inh detg inconclusive, HCV inh 10µM
O=C(c1ccc2c(c1)OCO2)N(c1ccc(Br)cc1)C1C=CS(=O)(=O)C1 (stereo not given)	HCMV inh -60
Nc1c(N(CCC2=CCCCC2)C(=O)CCCOc2ccccc2)c(=O)[nH]c(=O)n1Cc1ccccc1	AmpC inh detg inconclusive, AmpC inh no detg 14µM
Cc1ccccc1-c1noc(-c2ccc(N3CCCC3)c([N+](=O)[O-])c2)n1	HCMV inh -69 (no result: AmpC inh no detg, HCV inh)
COc1ccc2cc([C@H](C)C(=O)N(C)Cc3ccccc3N3CCCC3)ccc2c1	AmpC inh detg inconclusive, HCV inh 10µM
COCCn1c(=NC(=O)c2ccc(S(=O)(=O)N3CCOCC3)cc2)sc2cc(S(N)(=O)=O)ccc21	AmpC inh detg inconclusive, HCV inh inconclusive
CCN(CC)c1ccc(C(=O)NNC(=O)C2CCN(c3ncnc4sc(C)c(C)c34)CC2)cc1	FMDV inh 11.2µM (no result: AmpC inh detg, AmpC inh no detg, HCV inh)
O=C(NC1CC(=O)N(c2ccc(Cl)cc2)C1)c1ccc(S(=O)(=O)N2CCCC2)cc1 (stereo not given)	none (no result: AmpC inh no detg, HCV inh)
C[C@H](CO)N1C[C@H](C)[C@@H](CN(C)C(=O)Nc2ccc(-c3cccs3)cc2)OCc2cn(nn2)CCCC1=O	none (no result: AmpC inh detg, AmpC inh no detg, HCV inh, FMDV inh)
COc1ccc(/C=N/NC(=O)c2cccc([N+](=O)[O-])c2)cc1OC(=O)c1ccccc1	HCV inh 11µM
COc1ccc(C)cc1N/C(N)=N/c1nc(C)cc(C)n1	HCV inh inconclusive, HCMV inh inconclusive
CN(CCc1ccccc1)C(=O)c1cc(COc2ccc(F)cc2Cl)on1	none
Cc1ccc(NC(=O)c2ccc(NC(=O)CCS(=O)(=O)c3cccs3)cc2)cc1F	none (no result: AmpC inh no detg, HCV inh)
CCc1cc(CC)c(/C=N/NC(N)=O)c(CC)c1	HCV inh 11µM
Cc1cc(-c2ccccc2)nc(N/N=C/c2ccc(O)cc2)n1	HCV inh 11.2µM
OCCSc1ncnc2c1oc1ccccc12	HCV inh inconclusive
CSc1nnc(CCNC(=O)c2ccc(-c3cccc(F)c3)cc2)n1-c1ccc(F)cc1	none (no result: AmpC inh detg, AmpC inh no detg, HCV inh, HCMV inh)
O=C(O)c1cc(O)c2c(c1)[C@H]([C@H]1c3cc(C(=O)O)cc(O)c3C(=O)c3c(O[C@@H]4O[C@H](CO)[C@@H](O)[C@H](O)[C@H]4O)cccc31)c1cccc(O[C@@H]3O[C@H](CO)[C@@H](O)[C@H](O)[C@H]3O)c1C2=O	none (no result: AmpC inh detg, AmpC inh no detg, HCV inh, HCMV inh)
O=C(N/N=C/c1cccs1)c1cc(-c2ccncc2)nc2ccccc12	AmpC inh detg inconclusive, HCV inh inconclusive, HCMV inh -72.3, FMDV inh inconclusive
O=C(NNS(=O)(=O)c1cccc(Cl)c1)c1cc(-c2ccc(F)cc2)nc2ccccc12	AmpC inh no detg 12.6µM
Cc1ccc(C)c(N2CCN(c3ncccc3[N+](=O)[O-])CC2)c1	HCV inh 11µM
CCOC(=O)[C@]12Cc3cc(OC)ccc3[C@H]1N(Cc1ccccc1)C(=O)c1ccccc12	HCV inh inconclusive (no result: AmpC inh detg, AmpC inh no detg)
O=C(CN1C(=O)C2(SCC(=O)N2c2cccc(F)c2)c2ccccc21)NCc1ccccc1Cl (stereo not given)	none (no result: AmpC inh no detg, HCV inh)
COc1ccc(CNCCC(c2ccc(F)cc2)c2ccc(OC)cc2)cc1 (stereo not given)	AmpC inh detg inconclusive, HCV inh inconclusive
C[C@H](CO)NC(=O)[C@@H]1C[C@H]1[C@@H](NP(=O)(c1ccccc1)c1ccccc1)c1ccccc1	AmpC inh detg inconclusive
Cc1ccc(NC(=O)Nc2ccccc2)cc1[N+](=O)[O-]	HCV inh inconclusive
CC(CCc1ccco1)NC(=O)c1cc2c(-c3ccccc3F)nn(C)c2s1 (stereo not given)	AmpC inh detg inconclusive, HCV inh 18µM, FMDV inh inconclusive
COc1ccc(/C=C2\SC(=N)N(c3nccs3)C2=O)cc1OC	AmpC inh detg inconclusive, HCV inh inconclusive, HCMV inh -94, FMDV inh inconclusive
O=c1cc(-c2cccc(F)c2)oc2ccccc12	HCV inh inconclusive (no result: AmpC inh detg, AmpC inh no detg)
Cc1ccc(-c2cc(C(=O)N3CCCc4ccccc43)c3ccccc3n2)cc1	none
CCCCC(=O)Nc1ccc2c(c1)nc(CCN1CCN(c3ccccn3)CC1)n2C	HCMV inh -81.5
Cc1ccc(NC(=O)CN(C)C(=O)COC(=O)COc2cc(C)cc(C)c2)cc1	none (no result: AmpC inh detg, AmpC inh no detg, HCV inh)
Cc1cccc(/C=N\NC(=O)c2ccc(Cl)cc2)c1O	HCV inh inconclusive, HCMV inh -101.2
COCCN=c1scc(-c2ccc3c(c2)NC(=O)CO3)n1/N=C(\C)c1ccc(O)cc1	HCV inh inconclusive, HCMV inh inconclusive
Cn1c(=O)c2cc(C(=O)NC3CCCCCC3)sc2c2ccccc21	HCMV inh -81 (no result: AmpC inh no detg, HCV inh)
CC(=O)N1CCCc2cc(S(=O)(=O)N3CCCC(C(=O)N4CCN(c5ccccc5)CC4)C3)ccc21 (stereo not given)	HCV inh 11µM, HCMV inh active!, FMDV inh 18µM
CCOC(=O)c1ccc2c(c1)N(Cc1ccccc1)C(=O)c1ccccc1S2	none (no result: AmpC inh no detg, HCV inh)
c1ccc(-c2ccc(C3CCCN3)cc2)cc1 (stereo not given)	none
COCc1c(C(=O)NC2CCCCCC2)cnn1-c1nccc(-c2cc(C)sc2C)n1	none (no result: AmpC inh detg, AmpC inh no detg, HCV inh, HCMV inh)
Cc1cccc(C(=O)NCCCNC(=O)c2ccc(C)nc2)c1	none
Cn1c2ccccc2c(=O)c2ccc(C#CC3(N)CCCCC3)cc21	HCV inh 11µM
COc1ccc(NC(=S)NCc2cccnc2)cc1	none
N#Cc1c(NC(=O)CSc2ncn[nH]2)sc2c1CCCCC2	HCV inh inconclusive, HCMV inh -63.7, FMDV inh 8.91µM
CCN1C(=O)/C(=C/c2nc3ccccc3c(=O)n2-c2ccc(C)cc2)c2ccccc21	HCMV inh -78, FMDV inh inconclusive
COc1ccc(CCCNC(=O)C2Cc3c(-c4cccc(NC(C)=O)c4)ccnc3O2)cc1 (stereo not given)	HCMV inh -61.3, FMDV inh 35.5µM (no result: AmpC inh detg, AmpC inh no detg, HCV inh)
N=C1/C(=C\c2ccc(-c3cccc(Cl)c3)o2)C(=O)N=C2SC=C(c3ccccc3)N12	AmpC inh no detg 16µM
N#C/C(=C\c1ccc(Sc2ccc(Cl)cc2)o1)c1nc2ccccc2[nH]1	AmpC inh no detg 28.2µM, HCV inh inconclusive, HCMV inh -67.8
NC(=O)CC(NC(=O)Cc1cccc2ccccc12)c1ccc(NCCc2ccc(F)cc2)c([N+](=O)[O-])c1 (stereo not given)	HCMV inh -67
O=C(NCCOc1ccccc1)[C@@H]1CCCN1C(=O)c1cccs1	none (no result: AmpC inh detg, AmpC inh no detg)

Screening data (PubChem BioAssay)
